Compound activity as filed in PubChem.
Rango dissoc inh: prevents RanGTP from dissociating the Rango-importin beta complex | hit rate 0.071% among 340,000 | Biochemical FRET Rango-importin beta, RanGTP-induced dissociation | Potency, µM (highest dose often 46.1 µM), without a hit: at the top dose activity change, negative = inhibition | O95149+P62826; also: potency is read from the fitted curve at half-maximal effect; % of control where 0% means no effect; nearly all actives have a fitted effect of over 45% in size
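Compounds sat 5 min at room temperature with 0.1 uM Rango biosensor plus 0.25 uM importin beta, then FRET pre-read. RanGTP-RCC1 (0.6 uM Ran, 2mM GTP, 0.2 uM RCC1) added for 45 min, and the CFP/YFP post-read measured blocked complex dissociation.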
Akt phos inh: inhibitors of Akt phosphorylation | Neuro2A IGF-stimulated pAkt S473 HTRF, 20 min; hits give low values | activity change, % for hits at 50 µM | hit rate 0.32% among 360,000; in the data active = activity change below about -80%; inconclusive = mostly about -51% to -80%; also: % is scaled to controls: 0 for no effect and ±100 for the full control effect
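Single-point screen (50 µM final compound) in Neuro2A cells stimulated 20 min with 6 nM IGF at 37 deg C. After lysis, Ser473-phosphorylated Akt read by HTRF (ex 330 nm, em 615/665 nm) as the 665/615 ratio.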
Rango-impB inh: inhibitors of Rango-importin beta complex formation; Potency, µM (top dose mostly 92.2 µM), for the others: at the top dose inhibition of complex formation; hit rate 0.031% among 340,000; AID 540263; Rango CFP/YFP FRET sensor + importin beta, 45 min;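 also: potency is read from the fitted curve at half-maximal effect; 0% = DMSO wells and 100% = buffer wells lacking importin beta; nearly all actives have a fitted effect of over 15% in size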
Target sequence (Q14974 whole entry, looked up): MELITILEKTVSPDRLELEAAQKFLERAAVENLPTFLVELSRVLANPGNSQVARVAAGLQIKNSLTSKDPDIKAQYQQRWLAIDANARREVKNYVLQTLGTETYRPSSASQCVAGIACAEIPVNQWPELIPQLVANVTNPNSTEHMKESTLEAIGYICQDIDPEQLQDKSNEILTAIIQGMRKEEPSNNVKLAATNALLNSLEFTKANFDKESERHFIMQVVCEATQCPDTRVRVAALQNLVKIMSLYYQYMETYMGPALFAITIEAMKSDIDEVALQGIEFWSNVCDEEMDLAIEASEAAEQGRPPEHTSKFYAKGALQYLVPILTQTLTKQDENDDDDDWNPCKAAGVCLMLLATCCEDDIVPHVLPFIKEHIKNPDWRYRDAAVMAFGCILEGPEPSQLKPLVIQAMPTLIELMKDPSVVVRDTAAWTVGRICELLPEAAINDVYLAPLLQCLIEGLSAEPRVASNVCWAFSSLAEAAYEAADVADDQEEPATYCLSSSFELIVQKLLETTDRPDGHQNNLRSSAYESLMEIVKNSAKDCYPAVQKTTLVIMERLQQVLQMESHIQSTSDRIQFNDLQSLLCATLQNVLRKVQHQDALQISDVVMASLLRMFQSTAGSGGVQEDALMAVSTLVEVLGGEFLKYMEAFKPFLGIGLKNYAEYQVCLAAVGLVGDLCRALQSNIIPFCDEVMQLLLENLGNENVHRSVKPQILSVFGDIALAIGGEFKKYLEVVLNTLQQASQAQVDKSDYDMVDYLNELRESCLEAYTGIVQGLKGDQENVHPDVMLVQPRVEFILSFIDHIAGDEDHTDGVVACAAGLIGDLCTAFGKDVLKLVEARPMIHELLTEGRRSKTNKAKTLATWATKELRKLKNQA
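FRET biosensor Rango (snurportin 1 IBB between N-terminal EYFP and C-terminal Cerulean), 50 nM in PBS/1 mM DTT/0.02% Tween-20/0.1% BSA, preincubated 5 min RT with compound; 0.125 microM importin beta added, 45 min RT, CFP/YFP FRET ratio read.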
TSHR antag: blocks TSH signaling through the human TSH receptor | P16473 | TSHR-expressing cells, TSH-stimulated cAMP HTRF, 2 h; hits give low values | activity change, negative = inhibition, % at 11.5 µM | hit rate 0.2% among 330,000;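 active = activity change below a set negative limit, meaning inhibition stronger than a set level, cut at about -70% in these data; inconclusive = activity change between two set negative limits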; also: % is scaled to controls: 0 for no effect and ±100 for the full control effect
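Competitive HTRF cAMP read-out (cryptate anti-cAMP antibody, cAMP-d2; 30 min, room temperature) in freshly harvested TSHR cells. Compounds added before TSH at EC80 (4nM final), followed by 2 hours' incubation at 37 deg C.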
p53 reactivator: re-activators of mutant p53; H1299 p53-A138V BP100-luciferase reporter, luminescence, 24 h; Potency, µM (titrated, usually from 92.2 µM), without a hit: at the highest dose activity change, positive = activation, usual class: activators; hit rate 0.063% among 320,000; AID 504706; active = well fitted activation curve with a large enough effect; inconclusive = small, poorly fitted or top-dose-only effect; inactive = no such curve, though single readings can be large or run the other way; also: potency is read from the fitted curve at half-maximal effect; % of control where 0% means no effect; nearly all actives have a fitted effect of over 45% in size
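H1299 (p53-null), stable ts p53-A138V + BP100-Luc; 1000 cells/well, Opti-MEM/10% FBS; cpd 4 pt, 1:5; 24 h, 37 deg C, 5% CO2; detection reagent 10 min RT; luminescence.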
Starred values were filed as active, the others as inactive; i = inactive; ? = inconclusive; / = no result shown; ! = not confirmed by another sample. This is a sample that favours compounds with a hit; in the whole collection about 0.62% have one here. Unless noted, calls follow the shape of the full dose curve.

SMILES	Rango dissoc inh	Akt phos inh	Rango-impB inh	TSHR antag	p53 reactivator
CC1=CC(=O)C=C(C)C1=NOS(=O)(=O)c1ccccc1	1%	i	-1%	?	-24%
COCCCn1c(=O)c2sccc2n(Cc2cccc(F)c2)c1=O	26%	i	-1%	50	/
COc1ccc(NC(=S)N(CCCN2CCOCC2)C(C)c2cc3cccc(OC)c3o2)cc1 (configuration not stated)	-13%	i	-5%	-76*	10%
CC1(NC(=O)CSc2nnc(-c3c[nH]c4ccccc34)n2C2CC2)CCS(=O)(=O)C1 (configuration not stated)	4%	i	3%	2	-1%
O=C(COC(=O)Cc1c[nH]c2ccccc12)Nc1cc(S(=O)(=O)N2CCOCC2)ccc1Cl	42%	i	0%	8	2%
Cc1ccc(-c2cc(C(=O)Nc3cccc(S(=O)(=O)N(C)C)c3)c3ccccc3n2)o1	15µM*	i	?	-28	4%
Cc1nnc(SCC(=O)NNC(=O)c2ccc(Br)cc2)n1C	6%	i	0%	10	5%
O=S(=O)(Nc1ccc(-c2csc(-c3ccccc3)n2)cc1)c1ccc(F)cc1	2%	i	1%	-15	-14%
CCc1ccccc1NC(=O)C1C(c2ccccc2)C1(Cl)Cl (configuration not stated)	4%	-107%*	1%	-2	0%
CCOC1=CC2=C(C(=O)C(Cl)=CC2=O)[C@@H]2CN(S(=O)(=O)c3ccc(C)cc3)[C@@H](c3ccccc3)[C@H]12	/	i	/	/	/
CCOC(=O)CSc1nnc([C@H](C)NC(=O)OC(C)(C)C)o1	0%	-115%*	1%	-1	-4%
N#Cc1c([N+](=O)[O-])cc([N+](=O)[O-])cc1S(=O)(=O)Cc1ccccc1	-1%	i	0%	-81*	-28%
COc1ccc(-n2c(C)cc(C(=O)COC(=O)c3ccc(O)cc3O)c2C)cc1	0%	i	7%	-74*	?
Cc1nc(C(F)(F)F)ccc1C(=O)N1CCC1(C)C(=O)NS(=O)(=O)c1ccc2ccccc2c1 (configuration not stated)	/	i	/	/	/
O=C(Nc1nc(-c2ccccc2)cs1)c1ccccc1NS(=O)(=O)c1ccc(F)cc1	0%	i	-1%	-85*	?
Cc1cccc2nc(CNC(=O)C3CCC(=O)N(Cc4ccccc4F)C3)cn12 (configuration not stated)	-8%	i	0%	-3	6%
CSCCC(NS(=O)(=O)c1ccccc1F)C(=O)OCc1ccccc1Cl (configuration not stated)	25%	i	-1%	8	4%
Cc1cc(Cl)ccc1OCC(=O)NNC(=O)C1CCN(c2ncnc3sc(C)c(C)c23)CC1	13%	i	3%	-72*	-2%
CCN(CC)S(=O)(=O)c1cc(C(=O)Nc2nncs2)c(Cl)cc1Cl	-2%	i	0%	-37	5%
Cc1ccc(COc2ccc(C)nc2[N+](=O)[O-])cc1	4%	i	-3%	10	?
COc1cc(-c2cc(C(=O)Nc3cccc(S(=O)(=O)N(C)C)c3)c3ccccc3n2)cc(OC)c1OC	-1%	i	0%	-11	-3%
Cc1ccc(C)c(N2CCN(C(=O)c3cc(S(=O)(=O)N4CCOCC4)ccc3F)CC2)c1	3%	i	-1%	6	-2%
Cc1ccc(S(=O)(=O)CCC(=O)c2cccc([N+](=O)[O-])c2)cc1	21%	i	-3%	-105*	-30%
Nc1ccccc1N1CCN(C(=O)c2ccccc2)CC1	19%	-103%*	0%	0	-3%
O=C(N/N=C/C(Cl)=C\c1ccccc1)c1cnccn1	0%	i	2%	-2	13µM*
SMILES	Rango dissoc inh	Akt phos inh	Rango-impB inh	TSHR antag	p53 reactivator
O=[N+]([O-])c1cnc(Sc2ccncn2)s1	-3%	i	-2%	-89*	-15%
COC(=O)c1cc(Br)ccc1NC(=O)Nc1ccccc1	-1%	i	0%	3	-10%
COc1ccc(Cc2nnc(NC(=O)Cn3cnc4c3c(=O)n(C)c(=O)n4C)s2)cc1	0%	i	6%	-7	-1%
COc1cccc(C(=O)Oc2c(Br)cc(Br)cc2/C=N/NC(=O)c2cc(C)[nH]n2)c1	18µM*	i	?	-5	6%
O=C(CN1C(=O)CCC1=O)Nc1ccc(Br)cc1	-6%	-103%*	2%	9	6%
Cc1ccc(CN2C(=O)c3ccccc3Sc3ccc(C(=O)NCCCN4CCOCC4)cc32)cc1	1%	i	-1%	-138*	-13%
O=C(O)/C=C/C(=O)Nc1ccccc1C(=O)OCC(=O)c1ccc2c(c1)OCCO2	-4%	i	-1%	-4	-6%
O=C(NN1CCOCC1)c1ccc(Cl)c([N+](=O)[O-])c1	?	i	1%	4	?
CCC(=Nc1ccc(Cc2ccncc2)cc1)c1c(O)n(C)c(=O)n(C)c1=O	40%	-121%*!	1%	-6	5%
Cn1cc([N+](=O)[O-])c(C(=O)Nc2ccc3nc(-c4ccccc4)[nH]c3c2)n1	-3%	i	?	6	22µM*
CCCNc1nc(N)nc(-c2cc(Cl)ccc2OC)n1	-5%	-102%*	1%	0	-2%
O=C(Nc1ccc(N2CCOCC2)cc1)c1ccncc1	-4%	i	-2%	-8	14%
CC(=O)N(/C=C1\SC(=S)N(c2ccccc2)C1=O)c1ccccc1	16µM*	i	?	-6	2%
COc1ccc(NS(=O)(=O)c2cccc(NC(=O)C3=NN(c4ccccc4)C(=O)CC3)c2)cc1	15%	/	0%	-112*	9%
COc1ccc(-c2nnc(SCC(=O)N3CCCCC3)o2)cc1OC	-20%	i	-1%	10	-2%
Cc1occc1C(=O)NN=C1C2CC3CC(C2)CC1C3	-1%	i	2%	-11	13µM*
COc1ccccc1N1CCN(C(=O)CN2C(=O)c3cccc4cccc(c34)C2=O)CC1	0%	i	2%	-8	10%
Cc1cc(C)cc(OC(C)C(=O)NCCCn2ccnc2)c1 (configuration not stated)	10%	i	-1%	-104*	-1%
Cc1cc(C)n(S(=O)(=O)Cc2ccccc2)n1	-14%	i	-4%	-6	-3%
Cc1cc(N2CCCCCC2)nc(-c2ccccc2O)n1	?	-91%*	0%	-6	17%
CCc1ccc(/C=C/C(=O)c2cc(Br)ccc(=O)c2O)cc1	-14%	/	-2%	-87*	21%
COC(=O)c1oc2ccc(Br)cc2c1NC(=O)CN1CCN(C)CC1	36%	-115%*	2%	/	/
Cn1c(CCN2CCCCC2)nc2cc(NC(=O)COc3ccccc3)ccc21	-1%	i	-3%	-12	9%
CCN(CC)c1ccc(/C=N/NC(=O)CNC(=O)C2COc3ccccc3O2)c(O)c1 (configuration not stated)	?	i	?	-18	18µM*
